Screening data (PubChem)
Only some compounds are listed: those with a hit (about 5.6% of all), similar ones and a draw of the others.
PKM2 act = increases activity of human pyruvate kinase M2 | P14618 | purified PKM2, Kinase-Glo ATP luminescence, activation; response scale: 0% is enzyme alone, no compound | Potency, µM (doses to about 57.5 µM), inactives show at the highest dose activation, usual class: activators | 260,000 compounds, 0.34% hits | AID 1631; note: potency is the fitted concentration of half-maximal effect; nearly all actives have a fitted effect of over 55% in size
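hPK-M2, >95% pure; 0.1 mM ADP / 0.5 mM PEP final; imidazole pH7.2 buffer w/ 7 mM MgCl2, 50 mM KCl; 1 h RT; Kinase-Glo lum. Intermediate enzyme activity for dual inhibitor/activator qHTS.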
RORgamma inh = ROR gamma (mouse) transcription inhibition | Drosophila S2 Gal4-RORgamma UAS-luciferase reporter, 20 h | Potency, µM (top dose mostly 53.6 µM), for the others: top-dose activity change, negative = inhibition, actives largely listed as inhibitors | 310,000 compounds, 5.4% hits | AID 2551; note: potency is the fitted concentration of half-maximal effect; nearly all actives have a fitted effect of over 60% in size
Target sequence (P51450 whole entry, looked up, the tested form may be a part): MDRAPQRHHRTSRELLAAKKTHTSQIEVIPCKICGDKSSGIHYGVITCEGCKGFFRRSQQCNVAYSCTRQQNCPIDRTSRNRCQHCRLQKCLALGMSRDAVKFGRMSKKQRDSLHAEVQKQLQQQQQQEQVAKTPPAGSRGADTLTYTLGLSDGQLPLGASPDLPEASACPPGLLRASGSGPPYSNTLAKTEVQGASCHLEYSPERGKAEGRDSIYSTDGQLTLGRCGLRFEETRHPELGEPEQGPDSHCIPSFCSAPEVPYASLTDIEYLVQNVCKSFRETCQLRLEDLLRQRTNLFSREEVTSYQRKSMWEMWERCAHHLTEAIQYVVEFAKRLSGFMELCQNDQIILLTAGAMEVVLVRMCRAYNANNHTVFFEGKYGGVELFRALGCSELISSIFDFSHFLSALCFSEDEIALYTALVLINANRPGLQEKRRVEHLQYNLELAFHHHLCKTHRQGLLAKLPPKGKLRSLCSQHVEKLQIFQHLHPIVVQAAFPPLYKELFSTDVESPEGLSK
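Compounds are pin-transferred onto Drosophila Schneider cells expressing a copper-inducible Gal4–ROR gamma transactivation domain fusion. After 1 hr, copper sulfate is added to 700 uM final; luciferase is read 20 hr later.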
Six1-Eya2 inh = blocks human Six1 binding to Eya2 | AlphaScreen GST-Six1/His-Eya2 binding, biochemical; active compounds read low | activity change, % (test concentration not listed) | 360,000 compounds, 0.56% hits | AID 651725; in the data active = activity change below about -65%; inconclusive = mostly about -30% to -63%
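AlphaScreen luminescence read after one hour at 37 °C in darkness. Pin-transferred compounds met GST-Six1 and His-Eya2 protein (5X stock 250 nM/500 nM) plus glutathione donor and Ni-chelate acceptor beads (5X, 50 ug/mL).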
VP16 counter = inhibits Gal4-VP16 luciferase reporter, ROR gamma counter-screen. Drosophila S2 Gal4-VP16 UAS-luciferase, luminescence, 20 h. Potency, µM (doses to about 53.6 µM), for inactives: top-dose activity, negative = inhibition, hits mostly inhibitors. 310,000 compounds, 3.5% hits. AID 2546;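 note: Gal4-VP16 expression switched on by copper sulfate through the metallothionein promoter; potency is the fitted concentration of half-maximal effect; nearly all actives have a fitted effect of over 50% in size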
CtBP-E1A inh = blocks the CtBP interaction with E1A; activity change, % (test concentration not listed); AID 651724; 340,000 compounds, 0.49% hits; AlphaScreen GST-E1A/His-CtBP binding, 1536-well; active compounds read low; in the data active = activity change below about -65%; inconclusive = mostly about -30% to -63%
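Steps: dispense buffer (Tris pH 8.0, NaCl 300 mM, TCEP 1 mM, BSA, Tween 20); add 5X protein mix (GST-E1A, His-CtBP, 125 nM each); pin 23 nL compound; 2 h at 37 °C, dark; add 5X beads (50 ug/mL); 1 h; read.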
* hit, by the source's call; ? = inconclusive; . = no result given; [ ] = dose if it differs, or a comment. Unless noted, calls come from the whole dose curve; as a rule, active = well fitted curve in the direction sought with a large enough effect; inconclusive = small, poorly fitted or top-dose-only effect, or another doubt; inactive = no such curve, though single readings can be large; an effect the other way counts as inactive or inconclusive. % is set by controls: 0 for no effect and ±100 for the full control effect.

SMILES	PKM2 act	RORgamma inh	Six1-Eya2 inh	VP16 counter	CtBP-E1A inh
Cc1cc(/C=N/n2cnnc2)c(C)n1-c1ccccc1	-0.4%	19.8%	-10.0	14.8%	-8.3
O=C(NC(=S)N1CCN(c2ccc(F)cc2)CC1)c1ccccc1	.	.	-3.4	.	-9.4
COC(=O)[C@@H](Cc1c[nH]c2ccccc12)NC(=O)c1ccc2c(c1)OCO2	.	8.91µM*	-2.8	?	17.5
O=C(Cc1ccc(Cl)cc1)Nc1nc2ccccc2[nH]1	-11.3%	0.282µM*	5.2	7.08µM*	8.2
O=C(Nc1nnc(-c2ccc(Cl)cc2)o1)NC1CCCCC1	3.4%	?	2.4	3.55µM*	3.8
O=C(c1ccc(S(=O)(=O)c2cccc(Cl)c2)c([N+](=O)[O-])c1)N1CCN(Cc2ccccc2)CC1	3.16µM*	?	-0.4	25.1µM*	1.8
Cc1ccc(/C=N/NC(=O)c2cc(-c3ccncc3)nc3ccccc23)o1	2.3%	.	-7.5	.	-19.5
COc1cccc(/C=N/NC(=O)CCc2c(C)n[nH]c2C)c1O	-0.5%	1.41µM*	?	3.16µM*	?
O=C(CN1C(=O)c2ccccc2S1(=O)=O)NCCSCc1c(F)cccc1Cl	1.4%	7.1%	-4.3	7.1%	3.4
COC(=O)c1nc(-c2ccccc2)oc1N1CCOCC1	3.2%	13.1%	-2.8	-5.1%	5.8
COc1cc(CN2CC(=O)N(c3cc(Cl)ccc3C)C2=S)cc(OC)c1OC	.	-14.9%	0.9	6.0%	.
COc1ccccc1C(=O)NC(=S)Nc1ccccc1N1CCCC1	-6.2%	10µM*	.	?	.
COc1ccc(C2=CCN3CCCCC3C2)c(-c2ccc(OC)c(OC)c2)c1 (stereo unspecified)	.	.	-9.9	.	-0.4
Cc1cnc2c(N)cc(C)c(C)c2c1	.	.	-3.9	.	-24.8
O=C(N/N=C1/CCCc2ccccc21)c1cc([N+](=O)[O-])cc([N+](=O)[O-])c1	-16.9%	11.2µM*	.	3.0%	.
CC(=O)Nc1cc(OC(C)=O)c2nonc2c1OC(C)=O	3.4%	11.2µM*	-1.9	?	?
Cn1c(O)c(N=NC(=O)c2ccco2)c2ccccc21	-13.2%	?	-20.1	?	-13.3
COc1cc(N)c2ncccc2c1Br	.	.	-6.2	.	-20.3
O=C(Cn1nc(CNc2ccc(Br)cc2)[n+]2c1CCCCC2)c1ccc([N+](=O)[O-])cc1	12.7%	?	-9.5	?	-7.2
CCN(CCCn1c(=S)[nH]c2ccc(N3CCOCC3)cc2c1=O)c1ccccc1	-8.0%	3.98µM*	5.1	?	-7.1
CC(C)(C)CC(C)(C)N1CNC(=S)NC1	-0.6%	10µM*	-2.0	?	.
Cc1ccccc1-c1ocnc1C(=O)Nc1ccccc1NC(=O)c1ccccn1	.	2.24µM*	-5.4	7.08µM*	-11.5
CCC(=O)Nc1cccc(NC(=S)NC(=O)c2ccc(Cl)cc2Cl)c1	4.0%	?	3.3	?	5.6
CC(C)CC(N)c1csc(Nc2ccc(C(=O)c3ccccc3)cc2)n1 (stereo unspecified)	.	.	-2.2	.	-3.3
CC(NC(=S)NCCCN1CCOCC1)C12CC3CC(CC(C3)C1)C2 (stereo unspecified)	1.5%	10µM*	-2.6	?	-3.8
SMILES	PKM2 act	RORgamma inh	Six1-Eya2 inh	VP16 counter	CtBP-E1A inh
O=C1C2CC(O)CN2C(=S)N1Cc1ccccc1 (stereo unspecified)	6.8%	-0.2%	-16.2	-8.7%	0.5
S=C1NCN(Cc2ccccc2)CN1C1CCCCC1	1.2%	0.794µM*	-5.5	3.98µM*	-28.1
Cc1cccc2c(-c3ccccc3)cc(=O)[nH]c12	13.0%	10.2%	-0.8	-7.2%	5.5
c1ccc(COCCC2CO2)cc1 (stereo unspecified)	0.9%	-11.8%	.	-3.2%	.
COc1ccc(C2CC(c3ccccc3)n3nc(NC(=O)c4cccs4)nc3N2)cc1 (stereo unspecified)	-9.2%	3.55µM*	-10.2	5.01µM*	-1.7
O=C(Oc1cccccc1=O)c1ccccc1	11.3%	10µM*	0.7	?	.
CCOC(=O)c1cccc(NC(=S)NC(=O)c2cccnc2)c1	2.9%[11.5 µM]	12.6µM*	4.5	?	5.4
CC(Sc1nc(N)c2c3c(sc2n1)CSC(C)(C)C3)C(=O)Nc1ccccc1 (stereo unspecified)	7.08µM*	?	-14.7	-22.3%	-16.7
O=C(c1cc(-c2ccc(F)cc2)on1)N1CCCC1	-6.8%	14.1µM*	12.1	-59.6%	3.9
COC(=O)Cc1ccc2sc(-c3ccccc3)nc2c1	-40.1%	?	27.8	15.8µM*	3.6
COc1ccccc1-c1cc(C(F)(F)F)nc(S(=O)(=O)CCCC(=O)NC(C)C)n1	0.5%	4.47µM*	4.1	7.08µM*	11.8
O=C(Cc1ccccc1)Nc1ccc(NC(=O)c2ccco2)nc1	-1.1%	31.5%	-4.4	0.4%	-3.8
CCOc1ccccc1NC(=O)NCc1ccco1	-3.1%	14.8%	-1.5	-3.7%	-4.7
Oc1ccc(/C=N/Nc2nn3cnnc3c3ccccc23)cc1	-30.2%	-13.7%	-88.9*	-8.2%	-89.8*
COc1ccc(CCNC(=O)Nc2ccc3nc([C@@H]4O[C@H](CO)[C@@H](O)[C@H](O)[C@H]4O)[nH]c3c2)cc1Br	.	.	-14.9	.	-1.1
CCc1ccc(NC(=S)NC(=O)CC(C)C)cc1	0.1%	1.12µM*	1.9	1µM*	8.4
FC(F)C(F)(F)Oc1cccc(-c2n[nH]c(=S)n2Cc2ccccc2)c1	.	.	-4.8	.	-15.9
CCOc1ccc(Nc2cc3n(c(=O)n2)CCc2cc(OC)c(OC)cc2-3)cc1	.	3.9%	-84.0*	-1.8%	-5.3
CC(C)N(Cc1ccccc1)C(=S)NC(=O)C1(C)CC1(Cl)Cl (stereo unspecified)	-4.6%	0.562µM*	-2.6	2.51µM*	0.3
O=S1(=O)CCN(CCCCc2ccccc2)CC1	.	.	-23.1	.	0.0
CCOC(=O)c1c(C)[nH]c(=S)c(C#N)c1-c1ccc(Cl)cc1	-8.8%	11.2µM*	1.6	?	.
Cc1c(C(=O)OCC2CCCO2)[nH]c2c1C(=O)CC(c1ccco1)C2 (stereo unspecified)	20µM*	?	-23.8	-6.2%	4.1
CCOC(=O)C1(CC2CCCCO2)CCN(Cc2nccn2-c2ccc(OC)cc2)CC1 (stereo unspecified)	0.2%	7.08µM*	6.2	?	-1.8
O=C(NCCc1ccc(Cl)cc1)C1CCCN1C(=O)Nc1ccccc1 (stereo unspecified)	-3.7%	-1.6%	-2.4	-12.6%	.
